# Rows were chosen to be rich in hits. Some 10% of all compounds tested hit in one or more screens of this group.
# GLS inh: blocks human kidney-isoform glutaminase activity. GLS enzymatic activity, qHTS titration. O94925. AID 624170. Potency, µM (titrated, usually from 45.5 µM), for inactives: at the highest dose activity change, negative = inhibition, actives largely listed as inhibitors. 0.21% of 410,000 active; further: on the % scale 0 is the no-effect control and ±100 the full control effect
#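 Assay buffer: 45 mM KH2PO4 pH 8.2, 0.02% Tween-20. hKGA acts on L-glutamine (1 mM solution added); product glutamate is reported by an oxidase/peroxidase Amplex Red coupling, with fluorescence taken at baseline and 30 min.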
# BAZ2B block: inhibitors of human BAZ2B bromodomain | Q9UIF8 | AlphaScreen BAZ2B-H3K14Ac peptide displacement | Potency, µM (top dose mostly 114 µM), for inactives: at the highest dose activity change, negative = inhibition, actives largely listed as inhibitors | 4.4% of 360,000 active; further: on the % scale 0 is the no-effect control and ±100 the full control effect; nearly all actives have a fitted effect of over 60% in size
#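 In this displacement format the biotinylated H3(5-23) peptide acetylated at Lys14 serves as ligand at 50 nM, with BAZ2B at 50 nM in PBS pH 7.4 containing 0.01% Tween-20. Donor and acceptor beads are 10 ug/mL final.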
# HP1b chromo inh: inhibitors of HP1-beta chromodomain binding to methylated histone tails; AlphaScreen HP1-beta / biotin-H3K9me3 peptide binding; Potency, µM (highest dose often 114 µM), without a hit: at the highest dose activity change, negative = inhibition, most hits filed as inhibitors; 0.56% of 390,000 active; further: nearly all actives have a fitted effect of over 70% in size
# Target sequence (P83916 whole entry, looked up): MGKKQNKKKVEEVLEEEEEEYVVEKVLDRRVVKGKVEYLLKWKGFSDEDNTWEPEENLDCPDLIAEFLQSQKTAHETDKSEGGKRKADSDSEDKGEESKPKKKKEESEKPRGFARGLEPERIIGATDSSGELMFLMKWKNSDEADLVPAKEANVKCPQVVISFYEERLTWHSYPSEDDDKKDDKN
#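 AlphaScreen: HP1-beta (50 nM) preformed 30 min with biotin-H3(1-18)K9me3 peptide (50 nM) in PBS pH 7.4, 0.01% Tween-20. Compound added for 30 min at RT, then streptavidin donor/nickel chelate acceptor beads (10 ug/mL) for 30 min.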
# G9a block: blocks human histone lysine methyltransferase G9a | G9a H3K9 monomethylation, AlphaScreen, 2 h | 8.8% of 350,000 active | Q96KQ7 | Potency, µM (doses to about 102 µM), inactives show top-dose activity, negative = inhibition, usual class: inhibitors; further: on the % scale 0 is the no-effect control and ±100 the full control effect; nearly all actives have a fitted effect of over 75% in size
# Target sequence (Q96KQ7 913-1193 limits assumed): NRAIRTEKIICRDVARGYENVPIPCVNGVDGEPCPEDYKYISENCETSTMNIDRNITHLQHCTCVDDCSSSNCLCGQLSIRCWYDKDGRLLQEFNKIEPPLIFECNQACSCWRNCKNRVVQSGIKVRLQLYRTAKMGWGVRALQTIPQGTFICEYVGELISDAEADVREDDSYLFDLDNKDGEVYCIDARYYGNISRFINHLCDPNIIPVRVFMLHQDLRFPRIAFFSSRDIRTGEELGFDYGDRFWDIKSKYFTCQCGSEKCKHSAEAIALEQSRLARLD
#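 Compounds were preincubated with 20 nM G9a for 15 min, after which biotinylated H3K9 peptide (500 nM) and SAM (20 uM) started a 2 h room-temperature reaction. Monomethylated product was quantified by antibody-based AlphaScreen chemiluminescence.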
# JMJD2A Tudor: blocks the human JMJD2A Tudor domain; Potency, µM (series often up to 114 µM), for inactives: at the top dose activity change, negative = inhibition, actives largely listed as inhibitors; 4.4% of 390,000 active; AlphaScreen JMJD2A-Tudor / H3K4me3 peptide binding; O75164; further: on the % scale 0 is the no-effect control and ±100 the full control effect; nearly all actives have a fitted effect of over 50% in size
# L3MBTL1 block: inhibitors of human L3MBTL1. Potency, µM (titrated, usually from 57.1 µM), for the others: at the highest dose activity, negative = inhibition, actives largely listed as inhibitors. AlphaScreen L3MBTL1–H3K9me1 peptide binding. AID 485360. 0.66% of 230,000 active; further: on the % scale 0 is the no-effect control and ±100 the full control effect; nearly all actives have a fitted effect of over 60% in size
#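 AlphaScreen proximity signal between nickel-chelate acceptor and streptavidin donor beads (final 10 ug/mL) reports binding of 50 nM L3MBTL1 to 75 nM biotin-H3 K9me1 peptide; complex incubated with compounds 30 min at room temperature; cefsulodin titration as control.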
# Numbers without * were called inactive; ? = inconclusive; . = no result given; ! = a repeat was not active; [ ] = dose if it differs, or a comment. The call rests on the fitted dose curve; in most records, active means well fitted curve in the direction sought with a large enough effect; inconclusive means small, poorly fitted or top-dose-only effect, or another doubt; inactive means no such curve, though single readings can be large; an effect the other way counts as inactive or inconclusive. Potency means the concentration at half of the fitted maximal effect.
SMILES,GLS inh,BAZ2B block,HP1b chromo inh,G9a block,JMJD2A Tudor,L3MBTL1 block
COCCn1c(=S)[nH]c2cc(C(=O)NCCCN3CCOCC3)ccc2c1=O,3.2%,?,69.1%,.,25.1µM*,5.5%
CC1=C(C(=O)Nc2ccccc2)C(c2cccc(O)c2)n2nc(-c3ccccc3Cl)nc2N1 (stereo not given),13.4%,-9.0%,17.0%,-0.8%[59 µM],-27.1%,.
COc1cc([N+](=O)[O-])cc(/C=N/NC(=O)CC#N)c1O,.,8.91µM*,.,50.1µM*,.,.
CCOC(=O)c1ccc2nc(C)c3c(c2c1)OC(C)C3 (stereo not given),-10.4%,7.0%,31.4%,-47.5%[59 µM],-2.9%,5.2%
CC(=O)OCOC(c1ccc2ccccc2c1)P(=O)(OCOC(C)=O)OCOC(C)=O (stereo not given),.,.,.,-0.1%[59 µM],.,.
O=[N+]([O-])c1cnc(N2CCCCC2)c([N+](=O)[O-])c1,0.0%,?,?,10µM*,-18.8%[57.1 µM],-2.8%
CCN1CCN(c2nc3ccccc3nc2C(C#N)C(=O)OC2CCCCC2)CC1 (stereo not given),16.5%,?,-22.9%,-5.6%[12.7 µM],?,-4.2%
CCCCCOc1ccc(C2C(C(=O)c3ccc(C)o3)=C(O)C(=O)N2c2cc(C)on2)cc1 (stereo not given),0.8%,-20.1%,16.0%,44.7µM*,?,.
Cc1c(/C(O)=C2\C(=O)C(=O)N(CCN(C)C)C2c2cccs2)cnn1-c1ccccc1 (stereo not given),-1.0%,-24.0%,9.4%,20µM*,-6.8%[11.4 µM],-3.5%
COc1cc(NC(C)CCCN)c2ncccc2c1 (stereo not given),28.9%,56.2µM*,-5.8%,12.6µM*,?,-10.4%
Cc1ccc(-c2cc(-c3ccccc3Cl)c(C#N)c(N)n2)o1,30.3%,?,?,?,?,16.2%
Cc1ccc(C2=NN(CC(=O)NC(C)c3ccccc3)C(=O)CC2)cc1 (stereo not given),-1.8%,-29.4%,9.8%,-9.2%[59 µM],-25.7%,.
COc1cc2c(C(=O)OCCN(C)C)c(CSc3ccccc3)n(C)c2cc1Br,11.4%,-20.6%,-2.7%,-24.4%,-30.5%,-9.2%
CCOc1ccccc1N1CC(C(=O)N2CCc3ccccc3C2)CC1=O (stereo not given),?,-7.7%,-9.5%,29.1%[12.7 µM],28.2µM*,.
O=C(NNC1=NCCCCC1)c1ccccc1,23.9%,-8.2%,-21.6%,-50.6%,3.16µM*,0.1%
Cc1cc(F)ccc1NC(=O)Cn1c(=O)ccc2cc(S(=O)(=O)N3CCC(C)CC3)ccc21,9.6%,-2.5%,11.6%[57 µM],10.0%[59 µM],-19.0%,.
CC(=O)N1N=C(c2ccc(C)cc2)CC1c1cn(-c2ccccc2)nc1-c1cccs1 (stereo not given),8.9%,-13.3%,28.9%,6.5%[59 µM],-13.1%,.
COc1ccc(NC(=S)Nc2cnc3ccccc3c2)c(OC)c1,6.6%,?,26.2%,?,1.4%,-7.1%[11.4 µM]
Cc1cccc(C(=O)NNC2=C(C(=O)C(F)(F)F)CCC2)c1O,10.5%,17.8µM*,-22.0%,?,79.4µM*,.
Cc1nc(NC(=O)c2ccc(Cl)cc2)sc1-c1csc(Nc2cccc(F)c2)n1,.,-3.2%[57.1 µM],.,50.1µM*,.,-9.7%
Cc1ccc(N=Nc2ccc(O)c3ncccc23)cc1C,2.1%,-30.1%,-5.5%,?,?,.
Cc1nnsc1C(=O)NNc1ccc(C(C)C)cc1,5.9%,-13.7%,5.5%,8.91µM*,-11.7%,-2.5%
CCOc1cc(CNc2cccc3[nH]c(C)nc23)ccc1OC,12.4%,?,11.4%,50.1µM*,?,.
C/C(=N\NC(=O)c1cccc(N/N=C(\C)c2ccncc2)c1)c1ccncc1,37.8%,?,-9.7%,-41.0%,-24.7%,-25.4%
Cc1ccc(NC(=O)C2CCN(S(=O)(=O)c3cc([N+](=O)[O-])ccc3Cl)CC2)nc1,-6.5%,.,-16.7%,.,44.7µM*,-8.3%
SMILES,GLS inh,BAZ2B block,HP1b chromo inh,G9a block,JMJD2A Tudor,L3MBTL1 block
CCn1c(=S)[nH]c2cc(C(=O)OC)ccc2c1=O,-1.8%,-23.1%,36.2%,?,-20.1%,.
CC(=O)c1cc(-c2ccccc2)n(CC(=O)N2CCC(C)CC2)c1C,2.4%,50.1µM*,0.3%,21.4%[59 µM],-11.1%,19.8%[11.4 µM]
O=C(CSc1nc2ccccc2n1Cc1cccc(Cl)c1)N1CCN(c2ccc(F)cc2)CC1,2.6%,30.0%,70.8%,34.3%[59 µM],-2.2%,.
CCC(CC)C(=O)Nc1nnc(S(=O)(=O)N2c3ccccc3CC2C)s1 (stereo not given),2.8%,25.1µM*!,42.0%,-9.3%,50.1µM*!,5.3%
CCCCN(C)C(=O)c1ccc2c(=O)n3nc(Nc4cc(C)ccc4C)sc3nc2c1,8.5%,-13.0%,-1.7%,-21.1%[59 µM],-29.0%,.
COc1ccc(S(=O)(=O)Nc2ccc(-c3ccc4nncn4n3)cc2)c(OC)c1,3.7%,3.8%,?,10µM*,-15.1%,-5.1%
CC(C)C(=O)Nc1ccc(NC(=O)c2ccccn2)cn1,3.2%,-5.4%,14.1%,25.1µM*,?,5.8%
CCCCCCCCCCC[N+](C)(C)CC/C=C1/c2ccccc2Sc2ccc(Cl)cc21,?,-22.9%,12.2%,35.5µM*,?,.
COc1ccccc1OCc1nc(C#N)c(N2CCCC2)o1,-5.0%,-35.1%,-4.0%,5.2%,-20.7%,-29.6%
Cc1nc(N2CCCC2)ncc1C(=O)NCc1ccc(Cl)cc1,0.7%,-2.2%,32.6%,-1.9%[12.7 µM],5.6%,.
N#Cc1ccc(C(=O)Nc2ccccc2-c2nc3ccccc3s2)c(F)c1,7.5%,-11.1%,39.3%,0.6%[59 µM],-8.6%,.
CC(C)Oc1ccc(CNC(=O)C2=Cc3ccccc3OC2)cc1,1.7%,14.5%,30.0%[57 µM],5.9%[59 µM],15.3%,.
COc1ccc(S(=O)(=O)N2CCN(c3ccc(F)cc3)CC2)cc1OC,4.2%,?,27.9%,-0.6%,1.7%,-1.3%
COc1ccc(C(=O)/C=C/c2ccc(O)cc2)cc1,21.4%,-25.6%,8.7%,-9.2%[59 µM],-31.3%,7.7%
OCC1(CO)COC(C(Cl)(Cl)Cl)OC1,9.9%,.,.,-8.5%[12.7 µM],.,.
COCc1c(C(=O)NCc2ccccc2CN2CCCC2)oc2ccccc12,0.9%,-0.1%,38.7%,23.2%[12.7 µM],-14.2%,-0.4%
